# Screening data deposited in PubChem by National Center for Advancing Translational Sciences (NCATS).
# HepG2 tox = kills HepG2 cells in TGF-b inhibitor counter-screen | AID 588856 | Potency, µM (doses to about 46.1 µM), actives largely listed as cytotoxic | 410,000 tested, 0.76% active | HepG2 CAGA-GFP viability, ATP luminescence, 18 h
#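 HepG2 CAGA-GFP cells (1000/well, DMEM with 1% FBS) received compound, then TGF-beta at 500 pg/mL final, and were incubated 18 hours at 37 degrees C. Viability was read by CellTiter-Glo luminescence. Media-only wells were set as complete cell-killing and DMSO as no toxicity.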
# DT40 TDP1 CPT = growth inhibition of DT40 Tdp1-/-;hTDP1 cells with camptothecin (screen for TDP1 inhibitors). 420,000 tested, 12% active. Potency, µM (top dose mostly 46.2 µM), most hits filed as inhibitors. chicken DT40 Tdp1-/-;hTDP1 cells + 20 nM CPT, ATP luminescence, 48 h; further: nearly all actives have a fitted effect of over 55% in size
#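 Cell growth measured by CellTiter-Glo luminescence after a minimum 48 h, 37 C compound exposure with 20 nM CPT in Tdp1-knockout DT40 cells stably expressing hTDP1, seeded 400/well; qHTS titration format.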
# S-ASM inh = human S-ASM enzyme inhibition | 340,000 tested, 0.006% active | placental ASM, HMU-PC fluorogenic substrate, 60 min | P17405 | Potency, µM (highest dose often 57.5 µM), actives largely listed as inhibitors
# Target sequence (P17405 47-631 limits assumed): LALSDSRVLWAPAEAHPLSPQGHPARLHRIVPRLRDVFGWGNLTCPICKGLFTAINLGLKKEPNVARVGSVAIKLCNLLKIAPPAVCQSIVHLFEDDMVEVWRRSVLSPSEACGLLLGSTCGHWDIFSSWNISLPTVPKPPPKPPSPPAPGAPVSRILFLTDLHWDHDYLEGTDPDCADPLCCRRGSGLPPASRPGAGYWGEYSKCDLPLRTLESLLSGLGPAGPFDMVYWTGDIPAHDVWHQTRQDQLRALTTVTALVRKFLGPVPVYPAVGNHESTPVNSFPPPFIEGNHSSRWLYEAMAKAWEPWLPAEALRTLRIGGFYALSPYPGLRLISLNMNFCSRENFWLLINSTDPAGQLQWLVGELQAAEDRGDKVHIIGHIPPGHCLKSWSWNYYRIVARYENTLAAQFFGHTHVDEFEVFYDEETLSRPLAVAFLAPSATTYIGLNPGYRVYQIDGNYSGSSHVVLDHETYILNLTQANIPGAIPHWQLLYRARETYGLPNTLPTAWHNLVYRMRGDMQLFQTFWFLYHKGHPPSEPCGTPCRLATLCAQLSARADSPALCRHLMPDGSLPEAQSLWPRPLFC
#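 Steps: dispense placental human ASM, pin compound, wait 10 min at room temperature, add HMU-PC0 substrate at 9 uM final, incubate 60 min at 37 °C, add stop solution raising pH to 10, read fluorescence.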
# TGFb inhibitor = inhibitors of TGF-b signaling | HepG2 CAGA-GFP TGF-b/SMAD3 reporter, GFP fluorescence, 18 h; TGF-beta stimulated, 500 pg/mL final | Potency, µM (doses to about 46.1 µM), actives largely listed as inhibitors | 410,000 tested, 1.2% active; further: nearly all actives have a fitted effect of over 65% in size
#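 GFP signal (ex488/em500-530) from TGF-beta-stimulated HEPG2 CAGA-GFP cells, 500 pg/mL final, 18 h at 37 degrees C in DMEM plus 1% FBS, normalized to unstimulated and DMSO-stimulated controls.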
# TDP1 cell noCPT = qHTS for Inhibitors of human tyrosyl-DNA phosphodiesterase 1 (TDP1): qHTS in cells in absence of CPT; 420,000 tested, 15% active; Potency, µM (highest dose often 46.2 µM), usual class: inhibitors; DT40 Tdp1-/- hTDP1 cells, no CPT, ATP luminescence, 48 h; further: nearly all actives have a fitted effect of over 55% in size
#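 Chicken DT40 Tdp1-/- cells complemented with human TDP1, screened without camptothecin (DMSO vehicle only), 400 cells/well. Compounds pin-transferred, cells incubated at 37 °C for at least 48 hr. Growth read as ATP-dependent luminescence (CellTiter-Glo, 30 min at RT).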
# IL-1B inflam inh = inflammasome signaling inhibition, IL-1 beta readout. THP-1 LPS/ATP IL-1B secretion, AlphaLISA, 16 h; active compounds read low. activity change, % at 57.5 µM. 360,000 tested, 4.7% active. AID 743279; in the data active means activity change below about -50%; inconclusive means mostly about -30% to -49%
#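 THP-1 cells pretreated 1 hr with compounds (up to 57.5 uM final), then stimulated with LPS (250 ng/mL final) plus ATP (1.25 mM final); secreted IL-1B measured by AlphaLISA after 16 hr, decreased signal indicating inhibition.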
# Numbers stand for hits; - = inactive; ? = inconclusive; . = not tested or not shown; [ ] = remark or other dose. Shown are actives, neighbours in structure and some others; about 19% of the full set was active somewhere. Unless noted, the call rests on the fitted dose curve; in most records, active means well fitted curve in the direction sought with a large enough effect; inconclusive means small, poorly fitted or top-dose-only effect, or another doubt; inactive means no such curve, though single readings can be large; an effect the other way counts as inactive or inconclusive.
SMILES,HepG2 tox,DT40 TDP1 CPT,S-ASM inh,TGFb inhibitor,TDP1 cell noCPT,IL-1B inflam inh
CCC1=Nc2cc(C(=O)NCc3ccc(C)cc3)ccc2Sc2ccc(C)cc21,-,7.3µM,.,-,8.2µM,.
Nc1nc(=S)c2ncn(C3OC(CO)C(O)C3O)c2[nH]1 (stereo not given),-,4.1µM,?,?,8.2µM,-
COc1ccc(C(CCN2CCCCC2)c2c(O)cc(OC)cc2OC)cc1 (stereo not given),-,18µM,-,-,18µM,-
CCOC(=O)C1(Cc2cccc(OC)c2)CCN(Cc2cnc(N)nc2)CC1,-,-,-,-,-,-
CCCc1[nH]nc2c1C(c1ccc(OCCN3CCOCC3)c(OCC)c1)C(C#N)=C(N)O2 (stereo not given),-,-,-,?,-,-
O=C(CNC(=O)c1ccccc1F)NCCc1ccccc1F,-,-,-,-,-,-
COC(=O)c1cc(C(=O)c2ccc(Cl)cc2)n2c(=O)/c(=C\N(C)C)sc12,-,?,-,-,-,-
O=C(NCc1ccc(F)cc1)c1cc(C2CCCCN2C(=O)c2ccc(Cl)cc2)on1 (stereo not given),-,?,.,?,15µM,-
C/C(=N\Nc1cc(C)nc(NCc2ccccc2)n1)c1ccc([N+](=O)[O-])cc1,-,13µM,-,-,9.2µM,-
CC(C)C1C(=O)Nc2ccc(S(=O)(=O)NCCc3ccc(Cl)cc3)cc21 (stereo not given),-,?,.,?,23µM,.
O=Cc1cc(-c2ccccc2)[nH]c1-c1ccccc1,-,-,-,-,-,-
CCc1ccccc1NC(=O)c1cnc(N2CCCCC2)c2ccccc12,-,18.4µM,.,-,?,.
Cc1cc(C)nc(SCC(=O)N/N=C/C=C/c2ccccc2)n1,-,?,-,-,?,-
O=C(O)Cn1c(SCCOc2ccccc2F)nc2ccccc21,-,?,-,-,16.4µM,-
CCN(CC)S(=O)(=O)c1cc(NC(=O)c2cccc(N3C(=O)CCC3=O)c2)ccc1Cl,-,-,-,-,-,-
C(#Cc1ccccc1)C[N+]1(CC#Cc2ccccc2)CCCCC1,-,1.84µM,-,-,1.46µM,-86.3
COc1ccccc1N1CCN(C(=O)c2cc(=O)c3c(C)cc(C)cc3o2)CC1,-,-,-,-,-,-
CCc1cc(-c2[nH]ncc2-c2ccc(OC)cc2)c(O)cc1O,-,?,-,-,18µM,-83
COc1ccc2c(c1)c(CC(=O)Nc1ccccc1OC)c(C)n2C(=O)c1ccc(Cl)cc1,-,?,-,-,?,-
COc1cc(C2C(C#N)=C(N)N(Nc3ccccc3)C3=C2C(=O)CC(C)(C)C3)ccc1OCc1cccc(F)c1 (stereo not given),-,?,-,?,?,-52.4
CC(C)CNC(=O)C1=CC(c2ccc3c(c2)OCO3)=NS(=O)(=O)N1C,-,-,.,?,-,.
Oc1ccccc1-c1cc(-c2ccc3c(c2)OCCO3)n[nH]1,-,?,-,?,?,-60.7
O=C(NCCCN1CCOCC1)c1ccc2c(c1)N(Cc1ccc(F)cc1)CCS2,-,16.4µM,-,-,?,-
Cc1ccc(S(=O)(=O)N2CCOC23CCN(C(=O)c2ccc(Cl)cc2Cl)CC3)cc1,-,?,-,?,20.6µM,?
O=C1C2C3C=CC(C3)C2C(=O)N1c1cccc(-c2nc3ccccc3o2)c1 (stereo not given),-,-,-,-,-,-
SMILES,HepG2 tox,DT40 TDP1 CPT,S-ASM inh,TGFb inhibitor,TDP1 cell noCPT,IL-1B inflam inh
COc1ccc(C(CCNCc2ccccc2)c2ccc(F)cc2)cc1 (stereo not given),-,?,-,18µM,?,-
Cc1nc2c(C(=O)NCCc3ccccc3)c[nH]n2c(=O)c1Cc1ccccc1F,-,?,.,?,?,.
COc1ccc(C2/C=C\CN(CC3CCCCC3)C(Cc3ccccc3)C(=O)N2Cc2ccc(F)cc2)cc1 (stereo not given),-,.,.,-,.,.
CCOC(=O)C1=CN(Cc2cccc(-c3ccc(Cl)nc3)c2)S(=O)(=O)N(C)C1C (stereo not given),-,23µM,-,-,21µM,?
CN(Cc1ccccc1)C(=O)COc1ccc2ccccc2c1,-,-,-,-,-,-
C(=N\Nc1ccc2ccccc2n1)/c1ccc2c(c1)OCCO2,-,?,-,16µM,?,-
Cc1ccc(NC(=O)/C(C#N)=C/c2cn(CC(=O)NCc3ccco3)c3ccccc23)cc1C,-,-,-,-,-,-
O=C(c1ccccc1)c1cc2c(cc1[N+](=O)[O-])OCCO2,-,-,-,-,-,-
O=C(Nc1cccnc1)c1cccs1,-,0.33µM,-,-,0.37µM,-
Cc1ccc(C)c(N2CCN(C(=O)c3cc4ccc5cccnc5c4[nH]3)CC2)c1,-,29µM,.,16µM,?,.
COc1ccccc1NC(=O)c1ccc(S(=O)(=O)N2CCC(C)CC2)cc1,-,-,-,-,-,?
COc1ccccc1-c1nn(Cc2ccccc2)cc1C(=O)NCC(c1ccco1)N1CCCC1 (stereo not given),-,?,-,-,-,-
COc1ccc(-c2nc(CSCC(=O)N3CCN(c4ccccc4F)CC3)c(C)o2)cc1,-,16µM,.,6.3µM,8.2µM,.
Cc1cccc(C)c1NC(=O)C1c2ccccc2OCC(=O)N1Cc1ccco1 (stereo not given),.,-,.,.,-,-
Cc1ccc(O)c(-c2cc(C(=O)Nc3ccc(S(=O)(=O)N4CC(C)OC(C)C4)cc3)[nH]n2)c1 (stereo not given),-,25.9µM,-,-,23.1µM,-74.4
O=C(Nc1ccccc1)c1cc(C2CCCN(C(=O)OCc3ccccc3)C2)on1 (stereo not given),-,-,.,?,-,-
O=C(Nc1ncn[nH]1)c1cc(S(=O)(=O)Nc2cccc(C(F)(F)F)c2)ccc1Cl,-,-,-,-,-,-
COC(=O)C1CCCCN1Cc1ccc2c(c1)CN(Cc1cn[nH]c1-c1ccc(F)cc1)CCO2 (stereo not given),.,-[9.04 µM],.,.,?,.
Cn1c(-c2ccccc2)cnc1NCc1ccc(-c2ccccc2)cc1,-,26µM,-,?,?,-
NC(=O)NC(Cc1ccccc1)C(=O)NNC(=O)COc1ccccc1Cl (stereo not given),-,-,-,-,-,-
Cc1ccc(Cl)cc1N(C)C(=O)c1cc2ccc3cccnc3c2[nH]1,13µM,6.5µM,.,11µM,8.2µM,.
COc1ccc(S(=O)(=O)NNS(=O)(=O)c2ccc(OC)c(OC)c2)cc1OC,-,-,.,?,-,-
